Among the data in PubChem BioAssay (NCATS) are Potency values, retold here.

A short description of assay [1]: qHTS of pediatric cancer cell lines to identify multiple opportunities for drug repurposing: Primary screen for control Hh wild type fibroblast cells (AID 1347106). Also: nearly all actives have a fitted effect of over 55% in size. In short, it runs like this: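 Cells (500-1,000/well) in growth media were settled 5 h at 37 degrees C, then given compounds for 48 h. Viability was read as CellTiter-Glo luminescence. Primary runs used MIPE at 11 points (0.78 nM-46 µM) and NPC at 8 points (0.59 nM-46 µM); follow-ups used 11 points.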
(qHTS replaces the single test concentration by a dilution series.)

Assay [2] is described as follows: qHTS of pediatric cancer cell lines to identify multiple opportunities for drug repurposing: Primary screen for Rh30 cells (AID 1347107). Also: nearly all actives have a fitted effect of over 75% in size. Summed up: (§1)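 Cells (500-1,000/well) rested 5 h, then received compounds for 48 h; metabolically active cells were measured by CellTiter-Glo luminescence. Final concentrations spanned up to 46 µM (MIPE, 11-point) or 0.59 nM-46 µM (NPC, 8-point) in primary screens, 11-point in follow-ups.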

The nature of assay [3]: qHTS of pediatric cancer cell lines to identify multiple opportunities for drug repurposing: Confirmatory screen for NB1643 cells (AID 1347109). Also: nearly all actives have a fitted effect of over 45% in size. Summed up:
as §1

Assay [4] can be described thus: qHTS of pediatric cancer cell lines to identify multiple opportunities for drug repurposing: Confirmatory screen for SK-N-MC cells (AID 1347111).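 Also: cells exposed to compound for 48 h before the readout; nearly all actives have a fitted effect of over 70% in size.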 In short, it runs like this:
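Seed 500-1,000 cells/well; rest 5 h at 37 degrees C. Pin-transfer compounds, 11-point titration. Incubate 48 h. Add CellTiter-Glo, 15 min RT, read luminescence.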

A short description of assay [5]: qHTS of pediatric cancer cell lines to identify multiple opportunities for drug repurposing: Confirmatory screen for BT-12 cells (AID 1347112). Also: nearly all actives have a fitted effect of over 55% in size. In short, it runs like this: as §1
Assay [6] is described as follows: qHTS of pediatric cancer cell lines to identify multiple opportunities for drug repurposing: Confirmatory screen for LAN-5 cells (AID 1347113). Also: nearly all actives have a fitted effect of over 65% in size. Summed up:
as §1

Assay [7] in a line: qHTS of pediatric cancer cell lines to identify multiple opportunities for drug repurposing: Confirmatory screen for DAOY cells (AID 1347114). Also: nearly all actives have a fitted effect of over 65% in size. Summed up:
(§2)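 Viability measured as metabolically active cells via CellTiter-Glo luminescence following 48 hours of compound exposure, 11-point dilutions in confirmatory testing. 500-1,000 cells/well plated 5 hours before dosing; controls were DMSO and 2.3 µM bortezomib.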

Assay [8] in a line: qHTS of pediatric cancer cell lines to identify multiple opportunities for drug repurposing: Confirmatory screen for TC32 cells (AID 1347118).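 Also: cells exposed to compound for 48 h before the read; nearly all actives have a fitted effect of over 65% in size.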 Summed up:
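qHTS, TC32, 48 h drug treatment, CellTiter-Glo luminescence as a proxy for metabolically active cells; primary top concentration 46 µM (MIPE 11-pt, NPC 8-pt); confirmatory 11-pt.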

Assay [9] in a line: qHTS of pediatric cancer cell lines to identify multiple opportunities for drug repurposing: Confirmatory screen for MG 63 (6-TG R) cells (AID 1347119). Also: nearly all actives have a fitted effect of over 55% in size. In short, it runs like this:
as §1

A short description of assay [10]: qHTS of pediatric cancer cell lines to identify multiple opportunities for drug repurposing: Confirmatory screen for control Hh wild type fibroblast cells (AID 1347121). Also: nearly all actives have a fitted effect of over 70% in size. Summed up:
as §1

The nature of assay [11]: qHTS of pediatric cancer cell lines to identify multiple opportunities for drug repurposing: Confirmatory screen for RD cells (AID 1347124).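 Also: cells exposed to compound for 48 h before viability readout; nearly all actives have a fitted effect of over 65% in size.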 Summed up: as §1
The nature of assay [12]: qHTS of pediatric cancer cell lines to identify multiple opportunities for drug repurposing: Confirmatory screen for Rh18 cells (AID 1347125). Also: nearly all actives have a fitted effect of over 55% in size. Summed up: as §1
The nature of assay [13]: qHTS of pediatric cancer cell lines to identify multiple opportunities for drug repurposing: Confirmatory screen for SJ-GBM2 cells (AID 1347116). Also: nearly all actives have a fitted effect of over 60% in size. Summed up:
as §2

A short description of assay [14]: qHTS of pediatric cancer cell lines to identify multiple opportunities for drug repurposing: Confirmatory screen for Rh41 cells (AID 1347123).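 Also: 48 h compound exposure; nearly all actives have a fitted effect of over 60% in size.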 In short, it runs like this: as §1
Assay [15] in a line: qHTS of pediatric cancer cell lines to identify multiple opportunities for drug repurposing: Confirmatory screen for Rh30 cells (AID 1347126). Also: nearly all actives have a fitted effect of over 55% in size. In short, it runs like this: as §1
The nature of assay [16]: qHTS of pediatric cancer cell lines to identify multiple opportunities for drug repurposing: Primary screen for Rh41 cells (AID 1347108). Also: nearly all actives have a fitted effect of over 70% in size. Summed up: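 Readout: CellTiter-Glo luminescence, 48 h treatment. Controls DMSO (neutral) and bortezomib 2.3 µM final (positive). Potency and efficacy taken from primary-screen concentration-response curves.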
Assay [17] can be described thus: qHTS of pediatric cancer cell lines to identify multiple opportunities for drug repurposing: Confirmatory screen for A673 cells (AID 1347110). Summed up: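 Cells plated at 500-1,000/well were treated five hours later with multi-point dilutions up to 46 µM final. After two days, CellTiter-Glo was added and luminescence read.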
Assay [18] can be described thus: qHTS of pediatric cancer cell lines to identify multiple opportunities for drug repurposing: Confirmatory screen for U-2 OS cells (AID 1347122). Also: nearly all actives have a fitted effect of over 65% in size. In short, it runs like this:
as §1

A short description of assay [19]: qHTS of pediatric cancer cell lines to identify multiple opportunities for drug repurposing: Confirmatory screen for BT-37 cells (AID 1347117). Also: nearly all actives have a fitted effect of over 55% in size. Summed up: as §1
Assay [20] can be described thus: qHTS of pediatric cancer cell lines to identify multiple opportunities for drug repurposing: Confirmatory screen for NB-EBc1 cells (AID 1347115).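 Also: cells exposed to compound for 48 h before the viability read; nearly all actives have a fitted effect of over 45% in size.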 In short, it runs like this: as §1

Inconclusive results are not listed. Calls of active or inactive are those of the source. Calls follow the shape of the dose curve; as a rule, active = well fitted curve in the direction sought with a large enough effect; inconclusive = small, poorly fitted or top-dose-only effect, or another doubt; inactive = no such curve, though single readings can be large; an effect the other way counts as inactive or inconclusive.
Potency is read from the fitted curve at half-maximal effect.

Consider `CN(C)CC(C)(C)CNc1nn2c(-c3ccccc3)nnc2cc1C1CCC1`, for which the Potency entry in assay [1], in [2], in [3], in [5], in assay [6] and in assay [7] was “inactive” throughout. The Potency entry in assay [9], in [10], in [11] and in [12] was “inactive” in each case. Also, the Potency was 20.8 µM (active) in assay [4] and 18.5 µM (active) in [8].
Regarding `CCC(=C(c1ccccc1)c1ccc(OCCN(C)C)cc1)c1ccccc1`, the Potency entry in [1], in [2], in [13], in assay [10], in assay [14] and in assay [15] was “inactive” in each case. Besides, the Potency in [4] is 23.3 µM (active); in assay [8] it was 20.8 µM (active).
On to `O=C(O)C1(Cc2cccc(Nc3nccs3)n2)CCC(Oc2cccc(Cl)c2F)CC1` (stereo not drawn), for which the Potency entry in [1] and in assay [16] was “inactive” throughout.
As to `CC=C1NC(=O)[C@H]2CSSCCC=C[C@H](CC(=O)N[C@H](C(C)C)C(=O)N2)OC(=O)[C@H](C(C)C)NC1=O`, the Potency in [1] was 0.0526 µM (active); in [2] it was 0.0296 µM (active); in assay [16], 0.0148 µM (active); in assay [4] it was 11.7 µM (active); in [8] it was 14.7 µM (active). Also, the Potency entry in assay [17], in assay [6], in assay [7], in assay [13], in [10] and in assay [18] was “inactive” each time. For the same molecule, the Potency result in [14], in assay [12] and in assay [15] was “inactive” in each case.
As for `Cc1cc(Nc2nc(N[C@@H](C)c3ccc(F)cc3)c(C#N)cc2F)n[nH]1`, the Potency in assay [1] is 14.8 µM (active); in [16] it was 5.9 µM (active).
`COC(=O)Nc1nc2ccc(C(=O)c3ccc(F)cc3)cc2[nH]1`: the Potency entry in [1], in assay [2], in [10], in [12] and in [15] was “inactive” throughout. Moreover, the Potency in [17] is 1.31 µM (active); in assay [4] it was 1.31 µM (active); in assay [5], 8.27 µM (active); in [7] it was 1.17 µM (active); in assay [13], 2.33 µM (active); in assay [19], 2.61 µM (active). Besides, the Potency is 1.17 µM (active) in [8], 1.47 µM (active) in assay [9] and 2.93 µM (active) in [11].
As to `O=C(Nc1cc(C(F)(F)F)cc(C(F)(F)F)c1)c1cc(Cl)ccc1O`, the Potency entry in assay [1] is “inactive”. Moreover, the Potency in assay [16] was 2.35 µM (active); in assay [3], 1.65 µM (active); in assay [17], 3.29 µM (active); in assay [4] it was 3.69 µM (active); in [5], 3.69 µM (active); in assay [6] it was 2.61 µM (active). Besides, the Potency in [20] was 2.93 µM (active); in assay [19], 1.85 µM (active); in assay [8], 2.93 µM (active); in assay [9], 0.928 µM (active); in [10], 2.33 µM (active); in [12], 3.69 µM (active).
With `Nc1cccc(-c2cc3c(Oc4cccc(O)c4)ncnc3[nH]2)c1`, in assay [1], the Potency entry was “inactive”. For the same molecule, the Potency in [16] is 5.9 µM (active).
Consider `CCOC(=O)C1=C(C)NC2=C(C(=O)CC(C)(C)C2)C1c1ccc(-c2ccccc2)cc1` (stereo not drawn), for which the Potency entry in assay [1] was “inactive”. The Potency in assay [16] was 18.7 µM (active).
With `Cc1ccc(C(=O)Nc2cccc(C(F)(F)F)c2)cc1-c1ccc2nc(NCCN3CCOCC3)ncc2c1`, the Potency in assay [1] was 14.8 µM (active); in [16], 14.8 µM (active); in [17], 13.1 µM (active); in [4], 14.7 µM (active); in [6], 9.27 µM (active); in [7], 20.8 µM (active). Moreover, the Potency was 13.1 µM (active) in assay [13]; 4.14 µM (active) in [19]; 6.57 µM (active) in assay [8]; 4.14 µM (active) in assay [18]; 5.85 µM (active) in [14]; 7.37 µM (active) in assay [11]. Moreover, the Potency in assay [12] is 7.37 µM (active); in [15] it was 5.22 µM (active).
Regarding `COc1cc(=C2C=c3ccccc3=N2)[nH]c1=Cc1[nH]c(C)cc1C`, the Potency in [1] was 10.5 µM (active); in assay [16], 5.9 µM (active); in assay [17], 2.19 µM (active); in assay [4] it was 11.7 µM (active); in assay [5] it was 26.1 µM (active); in assay [6], 10.4 µM (active). For the same molecule, the Potency in assay [13] is 43.7 µM (active); in [19], 7.37 µM (active); in [8] it was 7.37 µM (active); in assay [15], 17.4 µM (active).
